Data from PubChem BioAssay (EPA / NIEHS).
Results filed as inconclusive are left out. Activity calls are given as the source filed them. The calls were made as follows, unless noted: active = hit-call score of the fitted dose curve at least 0.9, where 1 is the maximum; inconclusive = response in the unintended direction; inactive = score below 0.9.

Legend:
[1] = Tanguay_ZF_120hpf_SWIM_legacy: (Legacy) Oregon State University Tanguay Lab 120 Hour Post-fertilization zebrafish Assay for Swim Bladder Malformation (AID 2283654);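 also: swim bladder malformation in each larva scored yes or no under brightfield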
Outline: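 Dechorionated Tropical 5D wild-type embryos, placed singly from 6 hpf, were statically exposed at 28C to 120 hpf with 0.64% DMSO final; swim bladder malformation was scored present/absent by brightfield microscopy, gain of signal relative to DMSO controls.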

[2] = Tanguay_ZF_120hpf_TRUN_legacy: (Legacy) Oregon State University Tanguay Lab 120 Hour Post-fertilization zebrafish Assay for Truncated Body (AID 2283655)
Outline: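 Tropical 5D wild-type embryos, dechorionated with pronase at 4 hpf, were placed singly in wells at 6 hpf and statically exposed at 28C until 120 hpf, final DMSO 0.64%. Truncated body was scored present/absent by brightfield microscopy.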

[3] = Tanguay_ZF_120hpf_NC_legacy: (Legacy) Oregon State University Tanguay Lab 120 Hour Post-fertilization zebrafish Assay for Notochord and Tail Malformation (AID 2283656)
Outline: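 Dechorionated 5D zebrafish, 1/well from 6 hpf; static exposure to 120 hpf, 28C, sealed, dark; final DMSO 0.64% v/v. NC scored binary (present/absent); dead embryos not scored. Fit vs DMSO baseline, gain direction.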

[4] = test system: Thyroperoxidase (TPO), gene 54314; test: CCTE_Simmons_AUR_rTPO: CCTE's Amplex UltraRed Assay for Thyroperoxidase (TPO) Inhibition, Simmons Lab (AID 2283662);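 as to AC50: potency for loss of signal meaning inhibition of peroxidase activity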
Outline: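 Endpoint is decreased Amplex UltraRed fluorescence after a 30-min, 37C reaction of rat thyroid microsomes with 300 uM H2O2. Eight test concentrations (5 nM–87.5 uM final) in 0.5% DMSO, three biological replicates each.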

[5] = CCTE_Simmons_CellTiterGLO_HEK293T: Viability Assessment in CCTE's Assays for Thyroperoxidase (TPO) Inhibition, Simmons Lab (AID 2283665);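 as to AC50: cells exposed to compound for 24 h before readout; actives reduce ATP signal below DMSO vehicle meaning cytotoxicity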
Outline: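 Cytotoxicity counter-screen: human HEK293T cells in low-serum (1% FBS) medium receive test chemical, 5 nM to 87.5 uM final, for 24 h; ATP is quantified by luciferase luminescence.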

[6] = Tanguay_ZF_120hpf_TR_legacy: (Legacy) Oregon State University Tanguay Lab 120 Hour Post-fertilization zebrafish Assay for Touch Response (AID 2283667)
Outline: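 Tropical 5D wild-type zebrafish embryos were exposed statically in sealed, foil-covered plates at 28C until 120 hpf, with 0.64% (vol/vol) final DMSO. Touch response was scored as present or absent; embryos that died were not scored.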

[7] = CCTE_Padilla_ZF_144hpf_TERATOSCORE: (Legacy) CCTE's 144 Hour Post-fertilization zebrafish Assay Teratoscore, Padilla Lab (AID 2283679; active = hit-call score of the fitted dose curve at least 0.9, where 1 is the maximum; inactive = score below 0.9;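 as to AC50: zebrafish embryos with chorions exposed by immersion from 6-8 hpf to 5 dpf with daily renewal; teratogenicity score from eye scoring of death hatching and malformations at 144 hpf; higher score means more developmental defects relative to DMSO baseline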)
Outline: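 Larvae scored by eye at 144 hpf for death, hatching and malformations after a day in clean Hanks'. Before that, daily-renewed exposure at 80 uM (0.4% DMSO, 26C) from roughly 6-8 hpf through 5 dpf, 4 embryos per chemical.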

[8] = STM_H9_OrnithineISnorm_perc: Stemina devTOX quickPredict H9 human embryonic stem cell (hESC)-based Assay for Ornithine (ORN) Metabolite Biomarker, Normalized (AID 2283712; active = hit-call score of the fitted dose curve at least 0.9, where 1 is the maximum; inactive = score below 0.9;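 also: ornithine released into spent medium during last day measured by mass spectrometry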)
Outline: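 Cells: undifferentiated H9 hESC. Dosing: 72 h, media replaced every 24 h. Sample: final 24-h conditioned media, 40% acetonitrile. Read: UPLC-HRMS ornithine area vs 13C standard, % DMSO control.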

[9] = STM_H9_CystineISnorm_perc: Stemina devTOX quickPredict H9 human embryonic stem cell (hESC)-based Assay for Cystine (CYSS) Metabolite Biomarker, Normalized (AID 2283713; active = hit-call score of the fitted dose curve at least 0.9, where 1 is the maximum; inactive = score below 0.9)
Outline: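 Secreted cystine was measured by UPLC-HRMS in H9 hESC medium after 72h compound exposure with 24-hourly replenishment. Values are standard-normalized areas relative to 0.1% DMSO.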

[10] = STM_H9_OrnCyssISnorm_ratio: Stemina devTOX quickPredict H9 human embryonic stem cell (hESC)-based Assay for Ornithine (ORN):Cystine (CYSS) Ratio (AID 2283714)
Outline: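 Undifferentiated H9 hESCs were exposed to compound for 72h with media and chemical replaced every 24h. Final 24-h conditioned media were deproteinized and analysed by UPLC-HRMS. ORN and CYSS peak areas were normalized to C13 internal standards and the ratio taken versus 0.1% DMSO.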

[11] = CEETOX_H295R_MTT_cell_viability: Viability Assessment in the CeeTox HT-H295R MTT Assay (AID 2283718; active = hit-call score of the fitted dose curve at least 0.9, where 1 is the maximum; inactive = score below 0.9;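 as to AC50: curve fitted both ways so AC50 may mark viability loss or gain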)
Outline: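 H295R cells prestimulated 48 h with 10 uM forskolin, then exposed 48 h to test chemical (0.1% DMSO final). Viability by MTT (0.5 mg/ml, 4 h, 37 C), absorbance 570/650 nm; percent change versus DMSO, bidirectional fit.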

[12] = Tanguay_ZF_120hpf_ActivityScore_legacy: (Legacy) Oregon State University Tanguay Lab 120 Hour Post-fertilization zebrafish Assay Score for Activity (AID 2283742)
Outline: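 Tropical 5D wild-type zebrafish embryos, dechorionated with pronase at 4 hpf, were exposed singly from 6 hpf to 120 hpf statically at 28C in 0.64% DMSO. Malformations and mortality were scored as binary by brightfield, with the activity score combining 18 morphology components.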

**Q.** Which outcome [1] does the source give for `CC12CC1(C)C(=O)N(c1cc(Cl)cc(Cl)c1)C2=O` (stereo unspecified) here?
**A.** inactive

**Q.** And the outcome [2]?
**A.** inactive

**Q.** What about the outcome [3] of the same compound?
**A.** inactive

**Q.** And the outcome [4]?
**A.** inactive

**Q.** And the outcome [5]?
**A.** inactive

**Q.** What about the outcome [6] of the same compound?
**A.** inactive

**Q.** And the outcome [7]?
**A.** inactive

**Q.** And the AC50 [8]?
**A.** 61 µM (active)

**Q.** And the AC50 [9]?
**A.** 50 µM (active)

**Q.** What about the AC50 [10] of the same compound?
**A.** 50 µM (active)

**Q.** And the outcome [11]?
**A.** inactive

**Q.** And the outcome [12]?
**A.** inactive

**Q.** What does the source list for `CC(=O)[O][Hg][c]1ccccc1`?
**A.** outcome [1]: inactive; outcome [2]: inactive; outcome [3]: inactive; outcome [6]: inactive; AC50 [7]: 0.066 µM (active); AC50 [8]: 0.476 µM (active); AC50 [9]: 0.287 µM (active); AC50 [10]: 0.311 µM (active); AC50 [12]: 0.111 µM (active)

**Q.** What does the source list for `CC1(C)CCC(Cc2ccc(Cl)cc2)C1(O)Cn1cncn1` (stereo unspecified)?
**A.** outcome [4]: inactive; AC50 [5]: 89 µM (active); outcome [11]: inactive

**Q.** With `Cc1ccc2ccccc2c1C` as the compound, how does the AC50 [4] read?
**A.** 34.3 µM (active)

**Q.** And the AC50 [5]?
**A.** 17.4 µM (active)

**Q.** For `COP(=S)(OC)Oc1ccc(Sc2ccc(OP(=S)(OC)OC)cc2)cc1`, which AC50 [4] is on record?
**A.** 11.6 µM (active)

**Q.** With `Fc1ccc(C2(Cn3cncn3)OC2c2ccccc2Cl)cc1` (stereo unspecified) as the compound, how does the outcome [11] read?
**A.** inactive

**Q.** Which AC50 [11] does the source give for `CC(C)OC(=O)Nc1ccccc1` here?
**A.** 2.64 µM (active)

**Q.** Which outcome [11] does the source give for `ClC(Cl)=C(Cl)C(Cl)=C(Cl)Cl` here?
**A.** inactive

**Q.** Which outcome [11] does the source give for `O=C(Cc1ccccc1)c1ccccc1` here?
**A.** inactive

**Q.** For `Oc1ccc(-c2ccccc2)cc1`, which outcome [11] is on record?
**A.** inactive

**Q.** Which AC50 [4] does the source give for `CC1(C)Cc2cccc(O)c2O1` here?
**A.** 12.2 µM (active)

**Q.** For `CC(C)c1cccc(C(C)C)c1O`, which AC50 [4] is on record?
**A.** 10.3 µM (active)

**Q.** What about the AC50 [5] of the same compound?
**A.** 84.6 µM (active)

**Q.** With `C=CC(=O)N(C)C` as the compound, how does the outcome [11] read?
**A.** inactive

**Q.** With `CCCCCCCCC(=O)NCc1ccc(O)c(OC)c1` as the compound, how does the outcome [11] read?
**A.** inactive

**Q.** For `c1cc[c]([Hg][c]2ccccc2)cc1`, which AC50 [11] is on record?
**A.** 24.7 µM (active)

**Q.** Which outcome [11] does the source give for `C[C@]12CC[C@H](O)CC1=CC[C@@H]1[C@@H]2CC[C@]2(C)C(=O)CC[C@@H]12` here?
**A.** inactive

**Q.** Which results are given for `CC(C)(c1ccc(OCC2CO2)cc1)c1ccc(OCC2CO2)cc1` (stereo unspecified)?
**A.** AC50 [4]: 43.5 µM (active); AC50 [5]: 83.7 µM (active); outcome [10]: inactive

**Q.** Which AC50 [4] does the source give for `Clc1ccc(COC(Cn2ccnc2)c2ccc(Cl)cc2Cl)cc1` (stereo unspecified) here?
**A.** 43.8 µM (active)

**Q.** And the AC50 [5]?
**A.** 22.4 µM (active)

**Q.** With `CCOP(=S)(OCC)SCCS(=O)(=O)CC` as the compound, how does the outcome [11] read?
**A.** inactive

**Q.** With `O=C(OC1CCCCC1)c1ccccc1C(=O)OC1CCCCC1` as the compound, how does the AC50 [11] read?
**A.** 28.6 µM (active)

**Q.** For `C1CCC(NC2CCCCC2)CC1`, which outcome [11] is on record?
**A.** inactive

**Q.** For `Nc1ccc(-c2ccc(N)c(Cl)c2)cc1Cl`, which outcome [11] is on record?
**A.** inactive

**Q.** What does the source list for `OCc1ccco1`?
**A.** AC50 [4]: 28.5 µM (active); outcome [5]: inactive

**Q.** Which outcome [11] does the source give for `CN(CCCC(=O)c1cccnc1)N=O` here?
**A.** inactive

**Q.** For `Clc1ccc(C2(Cn3cncn3)CC(Br)CO2)c(Cl)c1` (stereo unspecified), which outcome [4] is on record?
**A.** inactive

**Q.** What about the AC50 [5] of the same compound?
**A.** 95.2 µM (active)

**Q.** For `C(=NC1CCCCC1)=NC1CCCCC1`, which outcome [11] is on record?
**A.** inactive

**Q.** Which AC50 [4] does the source give for `CCC1(c2ccc(N)cc2)CCC(=O)NC1=O` (stereo unspecified) here?
**A.** 0.935 µM (active)

**Q.** What about the outcome [11] of the same compound?
**A.** inactive

**Q.** Which AC50 [4] does the source give for `NNC(=S)NN` here?
**A.** 0.205 µM (active)

**Q.** And the outcome [5]?
**A.** inactive

**Q.** What about the outcome [11] of the same compound?
**A.** inactive

**Q.** For `CCCCCCCCSC(=O)Oc1cc(Cl)nnc1-c1ccccc1`, which AC50 [4] is on record?
**A.** 43.8 µM (active)

**Q.** And the outcome [5]?
**A.** inactive

**Q.** For `C[C@H]1CCCC(=O)CCC/C=C/c2cc(O)cc(O)c2C(=O)O1`, which AC50 [4] is on record?
**A.** 3.47 µM (active)

**Q.** And the AC50 [5]?
**A.** 89.2 µM (active)

**Q.** And the AC50 [11]?
**A.** 69.8 µM (active)

**Q.** For `Cc1ccc(N)cc1Cl`, which AC50 [4] is on record?
**A.** 0.0109 µM (active)

**Q.** And the AC50 [5]?
**A.** 18.4 µM (active)

**Q.** What does the source list for `COP(=O)(OC)O/C(=C\Cl)c1cc(Cl)c(Cl)cc1Cl`?
**A.** AC50 [4]: 48.3 µM (active); AC50 [5]: 25 µM (active); outcome [11]: inactive

**Q.** Which results are given for `CCOC(=O)Nc1cccc(OC(=O)Nc2ccccc2)c1`?
**A.** AC50 [4]: 1.38 µM (active); AC50 [5]: 16.6 µM (active)
